Test results taken from the supplement of paper PMC6555819.

Experiments:
Assay in all cases: PBM binding z-score (relative to random genomic background probes); higher = stronger binding; sequences stand for … in GC…GCGATTGACAGCGTAGAATGAAGG
[1] = test system: FXR:RXRa (NR concentration 270 nM, RXRa partner concentration 90 nM)
Outline: (§1)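 Binding buffer was PBS pH 7.4 with 2% milk, 0.02% Triton X-100, 1 mM DTT, 0.2 mg/mL BSA and 0.4 mg/ml salmon testes DNA. In it, ligand-free nuclear receptor dimers were incubated 1 h on custom Agilent 4×180K protein-binding microarrays carrying double-stranded probes. Antibodies against each partner (one per run) detected binding, and z-scores were calculated against random background probes after regression normalization of scanned fluorescence.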

[2] = test system: LXRa:RXRa (NR concentration 270 nM, RXRa partner concentration 90 nM)
Outline: as §1

[3] = test system: LXRa homodimer (NR concentration 270 nM)
Outline: as §1

[4] = test system: LXRb:RXRa (NR concentration 270 nM, RXRa partner concentration 90 nM)
Outline: as §1

[5] = test system: LXRb homodimer (NR concentration 270 nM)
Outline: as §1

[6] = test system: PPARa:RXRa (NR concentration 270 nM, RXRa partner concentration 90 nM)
Outline: as §1

[7] = test system: PPARg:RXRa (NR concentration 180 nM, RXRa partner concentration 90 nM)
Outline: as §1

[8] = test system: PPARg:RXRa 270nM:90nM, anti-RXR (NR concentration 270 nM, RXRa partner concentration 90 nM)
Outline: as §1

[9] = test system: PPARg:RXRa 30nM:10nM, anti-RXR (NR concentration 30 nM, RXRa partner concentration 10 nM)
Outline: as §1

[10] = test system: PPARg:RXRa 90nM:30nM, anti-RXR (NR concentration 90 nM, RXRa partner concentration 30 nM)
Outline: as §1

[11] = test system: PPARg:RXRa DBDmut IVT, anti-RXR (DBD mutation: RXRa K156A/R161A, NR concentration 270 nM, RXRa partner concentration 90 nM)
Outline: as §1

[12] = test system: PPARg:RXRa IVT, anti-PPARg (NR concentration 270 nM, RXRa partner concentration 90 nM)
Outline: as §1

[13] = test system: PPARg DBDmut:RXRa IVT, anti-PPARg (DBD mutation: PPARg1 K132A/R137A, NR concentration 270 nM, RXRa partner concentration 90 nM)
Outline: as §1

[14] = test system: PPARg DBDmut IVT, anti-PPARg (DBD mutation: PPARg1 K132A/R137A, NR concentration 270 nM)
Outline: as §1

[15] = test system: PPARg homodimer (NR concentration 180 nM)
Outline: as §1

[16] = test system: PXR:RXRa (NR concentration 270 nM, RXRa partner concentration 90 nM)
Outline: as §1

[17] = test system: PXR homodimer (NR concentration 270 nM)
Outline: as §1

[18] = test system: RARa:RXR (NR concentration 270 nM, RXRa partner concentration 90 nM)
Outline: as §1

[19] = test system: RARa homodimer (NR concentration 270 nM)
Outline: as §1

[20] = test system: RARb:RXRa (NR concentration 270 nM, RXRa partner concentration 90 nM)
Outline: as §1

| Sequence | PBM binding z-score [1] | PBM binding z-score [2] | PBM binding z-score [3] | PBM binding z-score [4] | PBM binding z-score [5] | PBM binding z-score [6] | PBM binding z-score [7] | PBM binding z-score [8] | PBM binding z-score [9] | PBM binding z-score [10] | PBM binding z-score [11] | PBM binding z-score [12] | PBM binding z-score [13] | PBM binding z-score [14] | PBM binding z-score [15] | PBM binding z-score [16] | PBM binding z-score [17] | PBM binding z-score [18] | PBM binding z-score [19] | PBM binding z-score [20] |
| --- | --- | --- | --- | --- | --- | --- | --- | --- | --- | --- | --- | --- | --- | --- | --- | --- | --- | --- | --- | --- |
| ACTAGCAGGCCTAGTTTGGGTCACTCAAACAAAG | -0.223 | -0.267 | -0.434 | 0.356 | -0.757 | 1.13 | -0.314 | 0.138 | -0.572 | -0.184 | -0.402 | 0.669 | -0.351 | -1.26 | -0.416 | 0.282 | -0.591 | 1.1 | -0.718 | 0.83 |
| ATCTCTATGTAACAAGTTCAGTGAAAGAGAGGAC | -0.00461 | 0.0801 | 0.289 | 0.189 | 0.769 | 0.267 | 0.597 | 0.532 | 0.31 | 0.575 | -0.367 | 0.29 | 1.13 | 0.92 | 0.596 | 1.35 | 1.37 | 0.511 | 0.404 | 1.08 |
| TCTAGTTGGGCACGGAGGTCACACACGACGGGTA | 2.68 | 2.91 | 1.6 | 2.66 | 0.446 | 3.52 | 2.82 | 3.41 | 2.73 | 2.96 | 1.69 | 2.93 | 1.02 | -0.0176 | 2.73 | 3.91 | 0.835 | 4.24 | 0.793 | 3.36 |
| GCGATTGGGGCAAAGCAGGTTACCATAAGGTTGG | 0.351 | 0.0851 | -0.253 | 0.678 | -0.273 | 1.11 | 0.77 | 0.405 | -0.0974 | 0.132 | 2.25 | 1.69 | -0.0926 | -0.514 | 0.213 | 0.707 | -0.215 | 1.13 | 0.0153 | 0.946 |
| TCTCCTAGGTCAGTTGGTCAGCTAACGAGCTGCC | 1.57 | 1.17 | 0.111 | 1.26 | 1.43 | 1.89 | 0.491 | 2.47 | 2.9 | 2.75 | 2.85 | 3.32 | 1.43 | 0.66 | 1.05 | 0.732 | -0.3 | 0.918 | 0.238 | 3.52 |
| ATCGATAGGTCGACGAGGTGAGTATACACCGTTT | 0.682 | 0.624 | -0.525 | 0.484 | 0.0439 | 1.69 | 1.15 | 0.567 | 0.467 | 0.349 | -0.138 | 0.962 | 0.958 | -0.138 | 0.219 | 0.735 | 0.0845 | 1.6 | 0.235 | 1.65 |
